Measurements as given in PubChem BioAssay.
The source made the active and inactive calls. Unless noted, how the calls were made is not given here.

What was measured:
[1] = kinase inhibitors against Plasmodium liver-stage infection, cell-based, known kinase inhibitor set, luminescence, hepatoma host viability (AID 624392); conditions: Plasmodium liver stage in hepatoma cells, luciferase luminescence, concentration not given here; liver cell % of control: measured here: host liver cell viability; parasite % of control: stronger effect = lower value;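 further: infected cells incubated roughly two days before readout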
[2] = modulators of glucocorticoid suppression of NF-kB, cell-based, luciferase, IL-1B stimulus, dexamethasone (AID 624486); conditions: NF-kB luciferase reporter, IL-1B + dexamethasone, luminescence; percent of negative control (+Dex): actives lie on both sides, concentration not given here; z-score: measured here: IL-1B alone, no Dex;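 on percent of negative control (+Dex): 100% = mean signal of vehicle control wells on the plate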
[3] = kinase inhibitors altering Pseudomonas killing of worms, whole organism (AID 651566);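 further: tested at 14 µM; sign flipped so higher z means a lower ratio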; conditions: C. elegans killed by P. aeruginosa, survival ratio
[4] = activators of macrophage pro-inflammatory response, cell-based, murine, luminescence (AID 652131); conditions: murine macrophage pro-inflammatory reporter, stronger effect = higher value
[5] = IRF3 reporter activation in THP-1 macrophages, cell-based, PMA-stimulated THP-1, luminescence (AID 1053176); conditions: PMA-differentiated THP-1, IRF3 reporter luminescence; stronger effect = higher value
[6] = survival rescue of mitochondrial mutant cells in low glucose, primary screen, MELAS cybrids, Rieske KO mouse fibroblasts, CellTiter-Glo (AID 1508586;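 active means mean z-score across replicates of 1.96 or higher in either the MELAS or the Rieske mutant cell line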;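 further: z relative to plate mean and SD of compound and empty wells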)
[7] = stimulators of nuclear beta-catenin in C2C12, primary screen, imaging, WNT3A-conditioned medium, mouse C2C12, NPC library (AID 1117326; in the data active means nuclear beta-catenin stimulation mostly above about 4.2%, no sharp cut-off; inactive means mostly below about 10%); conditions: stronger effect = higher value
[8] = stimulators of insulin release from INS-1E, primary screen, cell-based, 5 mM glucose, NPC library (AID 1117329;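 active means compound raises insulin release from rat beta cells at 5 mM glucose, no numeric limit stated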); conditions: rat INS-1E insulin secretion, at 10 µM, stronger effect = higher value
[9] = growth inhibition of GSK3B-pretreated HCT116 cells – cell-based, CellTiter-Glo, 0.2 to 20 µM (AID 1117336;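 active means compounds lowering colon cancer cell viability after pretreatment blocking the GSK3B kinase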); conditions: HCT116 viability after GSK3B inhibitor, at 20 µM, stronger effect = higher value
[10] = inhibition of endothelial tube formation, primary screen, imaging, VEGF stimulated, CD31 staining, tube area, NPC library (AID 1117340;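 active means compound that reduces growth-factor-driven endothelial tube area in a mixed cell culture, no cutoff stated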); conditions: VEGF-stimulated ADSC/ECFC co-culture, at 10 µM, stronger effect = higher value
[11] = glucagon-like peptide 1 release enhancers, primary assay, NCI-H716 cell line, NPC library (AID 1117341;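 active means compound raises GLP1 secretion from the human gut endocrine cells, with no numeric limit stated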); conditions: NCI-H716 cells, at 10 µM, stronger effect = higher value
[12] = HCT116 colon cancer cell growth inhibition, primary screen, CellTiter-Glo luminescence, NPC library (AID 1117342;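 active means compounds that lower survival of HCT116 colon cancer cells in the luminescence readout, no numeric limit stated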); conditions: at 20 µM (top of the series)
[13] = CellTiter-Glo luminescent readout of SW480 viability loss, NPC library primary (AID 1117343;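 active means compounds that lower viability of the colon cancer cells in the luminescence readout, with no numeric limit stated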); conditions: CellTiter-Glo luminescence; at 20 µM (top of the series)
[14] = decreased DLD-1 cellular survival, CellTiter-Glo luminescent readout, NPC compound collection, primary HTS (AID 1117346;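 active means compounds that lower survival of DLD-1 colon cancer cells in the luminescence readout, no cutoff given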); conditions: DLD-1 viability, CellTiter-Glo luminescence; at 20 µM (top of the series)
[15] = MELAS cybrid survival, CellTiter-Glo 48 h, stronger effect = higher value
[16] = Rieske KO mouse fibroblast survival, CellTiter-Glo 72 h

Structure (SMILES)	liver cell % of control [1]	parasite % of control [1]	percent of negative control (+Dex) [2]	z-score [2]	z-score [3]	z-score [4]	fraction signal [5]	z-score [6, 15]	z-score [6, 16]	nuclear beta-catenin stimulation ([7]; at 10 µM)	nuclear beta-catenin stimulation ([7]; stimulation, at 2 µM)	insulin secretion stimulation [8]	viability decrease [9]	tube area decrease [10]	GLP1 secretion stimulation [11]	inhibition of viability [12]	viability decrease (inhibition) [13]	viability decrease (inhibition) [14]
CC(C)(C)c1ccc(Oc2nccc(-c3c(-c4ccc(F)cc4)ncn3C3CCNCC3)n2)cc1	81.4%	76.7% (inactive)	106% (inactive)	0.75	0.215 (inactive)	-0.618 (inactive)	0 (inactive)	-0.424 (inactive)	0.0471	–	–	–	–	–	–	–	–	–
O=C1NC(=O)C(c2cccc([N+](=O)[O-])c2)=C1Nc1cc(Cl)c(O)c(Cl)c1	108%	92.3% (inactive)	80.5% (inactive)	-0.485	0.045 (inactive)	0.634 (inactive)	-0.003 (inactive)	-0.803 (inactive)	-0.48	–	–	–	–	–	–	–	–	–
O=C1NC(=O)C(c2ccccc2Cl)=C1Nc1cc(Cl)c(O)c(Cl)c1	90.9%	128% (inactive)	95.5% (inactive)	0.49	-0.07 (inactive)	0.319 (inactive)	-0.002 (inactive)	-0.0492 (inactive)	-0.159	–	–	–	–	–	–	–	–	–
N[C@@H](Cc1cc(I)c(O)c(I)c1)C(=O)O	–	–	–	–	–	–	–	–	–	15% (inactive)	3.2%	-1% (inactive)	-3.6% (inactive)	26.5% (inactive)	-3.4% (inactive)	3.4% (inactive)	24.1% (inactive)	-15.2% (inactive)
OC[C@H]1O[C@@H]2O[C@H]3[C@H](O)[C@@H](O)[C@@H](O[C@H]4[C@H](O)[C@@H](O)[C@@H](O[C@H]5[C@H](O)[C@@H](O)[C@@H](O[C@H]6[C@H](O)[C@@H](O)[C@@H](O[C@H]7[C@H](O)[C@@H](O)[C@@H](O[C@H]8[C@H](O)[C@@H](O)[C@@H](O[C@H]1[C@H](O)[C@H]2O)O[C@@H]8CO)O[C@@H]7CO)O[C@@H]6CO)O[C@@H]5CO)O[C@@H]4CO)O[C@@H]3CO	–	–	–	–	–	–	–	–	–	0.1% (inactive)	0.5%	1.1% (inactive)	-5.9% (inactive)	2.3% (inactive)	-1.9% (inactive)	1.17% (inactive)	21% (inactive)	-3.7% (inactive)
Fc1ccc(Oc2nccc(-c3c(-c4ccc(F)cc4)ncn3C3CCNCC3)n2)cc1	104%	122% (inactive)	107% (inactive)	1.11	-1.01 (inactive)	7.24 (active)	0 (inactive)	-0.283 (inactive)	-0.391	–	–	–	–	–	–	–	–	–
Fc1ccc(-c2ncn(C3CCNCC3)c2-c2ccnc(Oc3cccc(F)c3)n2)cc1	80.2%	175% (inactive)	111% (inactive)	0.615	-0.555 (inactive)	-0.299 (inactive)	-0.0075 (inactive)	-0.13 (inactive)	-0.344	–	–	–	–	–	–	–	–	–
CS(=O)(=O)c1ccc(Oc2nccc(-c3c(-c4ccc(F)cc4)ncn3C3CCNCC3)n2)cc1	78.7%	128% (inactive)	92% (inactive)	0.015	-0.505 (inactive)	-0.16 (inactive)	-0.008 (inactive)	-0.0537 (inactive)	-0.376	–	–	–	–	–	–	–	–	–
N[C@H](C(=O)O)[C@@H](O)c1ccc(O)c(O)c1	–	–	–	–	–	–	–	–	–	0.1% (inactive)	0%	11.2% (inactive)	31.7% (inactive)	1.4% (inactive)	-4.8% (inactive)	6.7% (inactive)	21.5% (inactive)	2.8% (inactive)
O=P(O)(O)OCC(O)CO (configuration not stated)	–	–	–	–	–	–	–	–	–	0.5% (inactive)	0.5%	-2.1% (inactive)	4.35% (inactive)	-14.2% (inactive)	0.6% (inactive)	9.3% (inactive)	23.1% (inactive)	18.2% (inactive)
COC[C@@H](c1ccc(C(F)(F)F)cc1)N1CCN(C2(C)CCN(C(=O)c3c(C)ncnc3C)CC2)C[C@H]1C	–	–	–	–	–	–	–	–	–	2.4% (inactive)	2.3%	2.8% (inactive)	-44.2% (inactive)	32% (inactive)	3.1% (inactive)	11.1% (inactive)	-3% (inactive)	3.5% (inactive)
O=C(NCN1CCOCC1)c1cnccn1	–	–	–	–	–	–	–	–	–	1.4% (inactive)	0.7%	0.2% (inactive)	15.3% (inactive)	7.8% (inactive)	-2.9% (inactive)	29.4% (inactive)	40.1% (inactive)	8.3% (inactive)
CCCCC/C=C\C/C=C\CCCCCCCC(=O)NC(C)c1ccccc1 (configuration not stated)	–	–	–	–	–	–	–	–	–	0.2% (inactive)	2.1%	1% (inactive)	23.3% (inactive)	-5.3% (inactive)	0.2% (inactive)	52% (active)	13.5% (inactive)	3.3% (inactive)
O=C1Nc2ccccc2C1(c1ccc(O)cc1)c1ccc(O)cc1	–	–	–	–	–	–	–	–	–	-0.4% (inactive)	-1.6%	0.6% (inactive)	54.5% (active)	16.2% (inactive)	5.4% (inactive)	71.7% (active)	38.2% (inactive)	56.5% (active)
CO/N=C(/C(=O)N[C@@H]1C(=O)N2C(C(=O)[O-])=C(C[n+]3ccn4ncccc43)CS[C@H]12)c1nsc(N)n1	–	–	–	–	–	–	–	–	–	2% (inactive)	-1%	3.45% (inactive)	16.4% (inactive)	-10.7% (inactive)	-1.2% (inactive)	-21.9% (inactive)	-3.8% (inactive)	-6.6% (inactive)
O=C1[C@@H]2[C@H]3CC[C@H](C3)[C@@H]2C(=O)N1CCCCN1CCN(c2ncccn2)CC1	–	–	–	–	–	–	–	–	–	10% (inactive)	34.2%	3.2% (inactive)	-0.8% (inactive)	0.8% (inactive)	1.5% (inactive)	45.5% (inactive)	12.8% (inactive)	1.2% (inactive)
CCCC(=O)O[C@]1(C(=O)CCl)[C@@H](C)C[C@H]2[C@@H]3CCC4=CC(=O)C=C[C@]4(C)[C@@]3(F)C(=O)C[C@@]21C	–	–	–	–	–	–	–	–	–	3.8% (inactive)	-0.1%	3% (inactive)	0.4% (inactive)	36.7% (inactive)	-0.4% (inactive)	70.5% (active)	99.8% (active)	47% (inactive)
CC12C=CC(=O)C=C1CCC1C2C(O)CC2(C)C1CCC2(O)C(=O)COP(=O)(O)O (configuration not stated)	–	–	–	–	–	–	–	–	–	1.1% (inactive)	0.6%	1.5% (inactive)	-38.5% (inactive)	-3.4% (inactive)	-2% (inactive)	1.57% (inactive)	-2.1% (inactive)	-14.4% (inactive)
CN(C)[C@@H]1C(=O)C(C(N)=O)=C(O)[C@@]2(O)C(=O)C3=C(O)c4c(O)cccc4C[C@H]3C[C@@H]12	–	–	–	–	–	–	–	–	–	11% (inactive)	-0.5%	-3% (inactive)	98.1% (active)	-5.9% (inactive)	18.7% (inactive)	75.5% (active)	100% (active)	89.5% (active)
CN1CC(O)c2cc(N=NC(N)=O)c(O)cc21 (configuration not stated)	–	–	–	–	–	–	–	–	–	1.3% (inactive)	1.3%	-1.7% (inactive)	2% (inactive)	-33% (inactive)	2.9% (inactive)	-4.6% (inactive)	4.9% (inactive)	2.4% (inactive)
CCCCS(=O)(=O)N[C@@H](Cc1ccc(OCCCCC2CCNCC2)cc1)C(=O)O	–	–	–	–	–	–	–	–	–	1.1% (inactive)	-1.6%	0.7% (inactive)	96.5% (active)	-5.9% (inactive)	5.3% (inactive)	72.5% (active)	64.5% (active)	50.1% (active)
CC(NC(CCc1ccccc1)C(=O)O)C(=O)N1C(=O)N(C)CC1C(=O)O (configuration not stated)	–	–	–	–	–	–	–	–	–	-1.2% (inactive)	1.8%	5.3% (inactive)	-39.7% (inactive)	6% (inactive)	-5.4% (inactive)	2.8% (inactive)	4.5% (inactive)	-6% (inactive)
CN(C)C(=O)CNC(=O)Cc1ccccc1	–	–	–	–	–	–	–	–	–	-0.3% (inactive)	2.4%	2.5% (inactive)	4.9% (inactive)	7.1% (inactive)	-1.3% (inactive)	7.5% (inactive)	-4.5% (inactive)	-0.5% (inactive)
